# Sampled rows, rich in hits. Any-hit rate of the full collection: about 2.3%.
# CHRM1 PAM – positive allosteric modulators of human M1 muscarinic receptor; P11229; CHO-K1 hM1, Fluo-8 calcium fluorescence, ACh EC20; 0% = ACh EC20, 100% = maximal ACh; activation, % at 3 µM; 360,000 tested, 0.088% active; in the data active = activation above about 19%, passing the limit was not always enough
# Target sequence (P11229 whole entry, looked up): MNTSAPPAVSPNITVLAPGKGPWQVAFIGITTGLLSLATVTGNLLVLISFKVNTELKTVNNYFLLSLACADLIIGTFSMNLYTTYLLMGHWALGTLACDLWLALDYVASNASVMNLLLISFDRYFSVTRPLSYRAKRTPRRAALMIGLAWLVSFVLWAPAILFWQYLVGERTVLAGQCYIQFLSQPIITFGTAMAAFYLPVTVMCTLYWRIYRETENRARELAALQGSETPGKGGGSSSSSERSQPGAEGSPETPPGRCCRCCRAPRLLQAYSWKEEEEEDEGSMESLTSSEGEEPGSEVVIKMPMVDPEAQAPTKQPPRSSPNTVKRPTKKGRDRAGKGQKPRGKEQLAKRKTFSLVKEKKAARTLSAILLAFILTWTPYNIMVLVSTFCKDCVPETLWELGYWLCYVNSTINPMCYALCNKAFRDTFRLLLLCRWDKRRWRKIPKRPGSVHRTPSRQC
# CHO-K1 Ca PAM – counter-screen for M1 PAMs: effect in parental CHO-K1 cells; ATP EC20, Fluo-8 calcium fluorescence; 0% at ATP EC20, 100% at ATP max; activation, % at 3 µM; 360,000 tested, 0.02% active; AID 602247;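 active = activation above the run cutoff, the mean activation of all test compounds plus 3 SD, cut at about 40% in these data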;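 also: peak over basal fluorescence ratio in a 140 s read after ATP addition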
# CHO-K1 Ca ag – M1 agonist counterscreen hit in parental CHO-K1 cells; Fluo-8 calcium fluorescence; scaled to maximal ATP response, vehicle zero; activation, % at 3 µM; 360,000 tested, 0.48% active; AID 602248; in the data active = activation above about 15%;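 also: untransfected CHO-K1 host cells lacking M1 receptor as counterscreen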
# M1 antag – human CHRM1 antagonism; CHO-K1 hM1, Fluo-8 calcium fluorescence, ACh EC80 antagonist; 360,000 tested, 1.3% active; inhibition, % at 3 µM; AID 588852; P11229;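 active = percent inhibition above its own plate's cutoff, namely the mean of that plate's compound wells plus 3 SD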;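 also: peak over basal fluorescence ratio during 140 s after agonist addition; 0% = ACh EC80 plus DMSO and 100% = DMSO alone without agonist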
# CHO-K1 Ca antag – counter-screen for M1 antagonists: effect in parental CHO-K1 cells; ATP-induced calcium, Fluo-8 fluorescence; inhibition, % at 3 µM; 360,000 tested, 0.6% active; AID 602250;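 active = inhibition above a per-plate cutoff, the plate's mean sample inhibition plus 3 SD, cut at about 24% in these data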;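 also: 0% = DMSO plus EC80 ATP and 100% = DMSO alone without ATP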
# CHRM1 agonist – activates human CHRM1 receptor | CHO-K1 hM1, Fluo-8 calcium fluorescence, agonist mode; 0% DMSO, 100% acetylcholine EC100 | P11229 | 360,000 tested, 0.33% active | activation, % at 3 µM;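 active = activation above the run's mean compound activation plus 3 SD, cut at about 16% in these data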;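 also: peak over basal fluorescence ratio within a 140 s kinetic read after compound addition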
# Starred values were filed as active, the others as inactive; . = no result given.
SMILES,CHRM1 PAM,CHO-K1 Ca PAM,CHO-K1 Ca ag,M1 antag,CHO-K1 Ca antag,CHRM1 agonist
CN(CC(=O)Nc1ccc2c(c1)OCO2)S(=O)(=O)c1cccs1,4,8,2,-11,-11,1
CCOc1ccc(C2C(C#N)=C(N)SC(N)=C2C#N)c(OCC)c1,-3,13,7,3,-8,18*
COc1ccccc1CNc1nc(NCc2ccccc2SC)c2sccc2n1,-21,-2,7,37*,14,-3
COc1ccc(C)cc1NC(=O)CNc1ccccc1CN(C)C1CCCCC1,-26,9,0,51*,5,-8
Cc1ccc(S(=O)(=O)/N=C2/NC(=O)/C(=C/c3cc([N+](=O)[O-])ccc3O)S2)cc1,-15,-21,20*,29,15,32*
Cc1cc(C)c2c(CN3CCN(Cc4ccc5c(c4)OCO5)CC3)cc(=O)oc2c1,-27,18,1,33*,-10,-7
COc1ccc(N2CCN(c3c(S(=O)(=O)c4ccccc4)cnc4ccc(OC)cc34)CC2)cc1,-15,5,1,14,1,-5
COc1ccc(CNC(=O)c2sc(=O)n(Cc3ccccc3C)c2C)cc1,-7,-9,17*,7,6,34*
O=C(NCCN1CCCCC1)Nc1cccc(F)c1,2,13,0,-7,-10,-9
Nc1ccc2nc3n(c(=O)c2c1)CCC3,6,-5,0,-2,26*,3
COc1nc(-c2ccc(Cl)cc2Cl)nc2ccccc12,10,9,1,-14,-3,2
COc1ccc(CNc2ncc(-c3cccc([N+](=O)[O-])c3)n2C)c(OC)c1OC,-28,-12,-1,54*,6,-9
CCOc1cccc(C(=O)NC(=S)Nc2ccccc2)c1,-4,18,0,-3,-7,-10
c1ccc(Oc2cccc(CN3CCCCC3)c2)cc1,-32,-7,0,46*,1,-13
COc1ccc(-c2n(CC(=O)OC3CC(C)CCC3C(C)C)c3ccccc3[n+]2C)cc1 (centres undefined),-24,-4,6,28*,24*,-10
C[C@H](NC(=O)c1nc[nH]c1C(=O)NCC(=O)OCc1ccccc1)C(=O)OCc1ccccc1,-11,0,7,32,1,-3
CCC(CC)C(=O)Nc1cccc(C(=O)Nc2ccc(OC)cc2[N+](=O)[O-])c1,-4,12,2,19,-5,23*
CN(C)CCC(Oc1ccccc1OCc1ccccc1)c1ccccc1 (centres undefined),-21,7,11,46*,-4,1
COc1ccc(CCNC(=O)Nc2cccc([N+](=O)[O-])c2)cc1,-9,1,15*,7,-11,4
COc1ccc(CCC(=O)NNC(=O)Nc2ccccc2Cl)cc1,6,14,0,-2,-3,0
CC(=O)c1ccc(NS(=O)(=O)c2ccc(C)cc2)cc1,-4,-6,0,-12,27*,-3
Cc1ccc(NC(=O)C2(c3ccccc3)CCOCC2)cc1,13,12,1,-3,-5,-13
CCC(c1nnnn1-c1c(C)cccc1C)N1CCN(c2ccccn2)CC1 (centres undefined),.,10,1,.,-22,.
Cc1ccc(O)c(C2=NNC(c3ccc(Cl)cc3)C2)c1 (centres undefined),12,12,3,45*,10,23*
CC(NC(=O)CCc1nnc(CCCc2ccccc2)o1)c1ccccc1 (centres undefined),-7,-9,0,17,6,-7
SMILES,CHRM1 PAM,CHO-K1 Ca PAM,CHO-K1 Ca ag,M1 antag,CHO-K1 Ca antag,CHRM1 agonist
CCN(CC(=O)Nc1c(F)cccc1F)C(=O)CNC(=O)C1CCCCC1,8,-23,0,-16,14,-3
O=C(NCc1ccco1)C(=O)NCC1OCCN1S(=O)(=O)c1ccc(F)cc1 (centres undefined),-9,1,0,14,5,-4
CCOC(=O)C1CCCN(C2CCN(Cc3nc(Cc4ccccc4)no3)CC2)C1 (centres undefined),-8,13,1,19,-12,17*
CC(=O)C1=CCC(c2ccc(Br)cc2)N(S(=O)(=O)c2ccc(C)cc2)C1 (centres undefined),-24,11,4,37*,13,-9
Cc1nnc(NS(=O)(=O)c2ccc(F)cc2)s1,4,14,1,3,-5,-2
CCOC(=O)C1=CCN(S(=O)(=O)c2ccc(Cl)cc2)C1c1ccc(C)cc1 (centres undefined),-1,-8,0,0,24*,-4
CCCCCCCCCCCCCCCC[N+](C)(C)CC,-26,15,2,90*,-4,0
O=C1NC[C@H](CCCCN2C[C@@H](Cc3ccccc3)N(CC3CCCCC3)C(=O)C2=O)N(CCC2CCCCC2)C1=O,.,6,26*,.,-16,.
COCC1CCN(C(=O)c2cc(COc3cccc4cnccc34)on2)CC1,-6,1,15,11,10,2
Cc1ccc2[nH]c3c(N4CCc5ccccc5C4)ncnc3c2c1,-15,-4,10,30*,35*,4
Cc1ccc([N+](=O)[O-])c(OCCN2CCC(Cc3ccccc3)CC2)c1,-23,-8,13,84*,-9,-6
CC(C)c1cccc(-c2csc(C(C)(O)c3ccccc3)n2)c1 (centres undefined),0,10,1,-16,-23,-4
CC(=O)Nc1ccc(C(=O)N2CCCCC2c2cc(C(=O)NCc3cccnc3)no2)cc1 (centres undefined),7,10,1,-12,-7,-6
Cn1c(=O)oc2cc(S(=O)(=O)N3CCCC(C(=O)NCc4cccs4)C3)ccc21 (centres undefined),1,-10,0,-7,27*,-7
CCOC(=O)CNC(=O)CN1CCC(c2nc3ccccc3[nH]2)CC1,-4,7,1,3,-12,-3
O=C(Nc1ccccc1)OCCN1CCOCC1,3,14,1,-5,-9,-2
Cc1ccc2c(c1)nnn2C1CCN(S(=O)(=O)c2ccc(C(=O)N3C(C)CCCC3C)cc2)CC1 (centres undefined),-12,-12,6,33*,16,1
O=C(NCCCN1CCCC1)Nc1ccccc1[N+](=O)[O-],11,12,0,-11,-2,-7
CN(C)Cc1ccccc1CCc1ccccc1,-25,-3,0,60*,0,-9
COc1ccc(NC(=O)c2c(N)cnn2C)cc1,8,16,1,-17,-7,-2
CN(C(=O)CSc1nncn1C)C1CCCN(Cc2ccccc2F)C1 (centres undefined),-4,-14,0,5,-7,-5
